From PubChem
Rows were chosen to be rich in hits. Some 3.7% of all compounds tested hit in one or more screens of this group.
FEN1 inh = human FEN1 inhibition. P39748. Recombinant FEN1 flap cleavage, fluorescence, 15 min. Potency, µM (series often up to 114 µM), without a hit: at the highest dose activity change, negative = inhibition, most hits filed as inhibitors. hit rate 0.35% among 390,000; further: potency means the concentration at half of the fitted maximal effect; on the % scale 0 is the no-effect control and ±100 the full control effect; nearly all actives have a fitted effect of over 65% in size
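Quantitative HTS format: each compound was titrated, incubated with 10 nM nuclease for 15 min at room temperature, then challenged with flap substrate at 50 nM final. Signal change over 15 min gave concentration–effect curves.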
VDR inh = blocks the human vitamin D receptor; P11473; VDR-SRC2-3 peptide fluorescence polarization, 2 h; Potency, µM, inactives show max response, negative = inhibition, hits mostly inhibitors; hit rate 0.93% among 400,000; AID 504847; further: potency means the concentration at half of the fitted maximal effect; on the % scale 0 is the no-effect control and ±100 the full control effect
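Two reagent solutions held at 4 deg C in the dark were dispensed, compounds pinned at 23 nl, and the mixture incubated 2 h at room temperature. Read-out: fluorescence polarization of VDR–SRC2-3 peptide binding.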
PLK1 PBD inh = inhibitors of human PLK1 polo-box domain binding; Potency, µM, without a hit: max response, negative = inhibition, usual class: inhibitors; Plk1 PBD binding of FITC phosphopeptide, fluorescence polarization; hit rate 2.8% among 360,000; P53350; further: potency means the concentration at half of the fitted maximal effect; series mostly up to about 57 µM; on the % scale 0 is the no-effect control and ±100 the full control effect; nearly all actives have a fitted effect of over 65% in size
WRN helicase inh = WRN helicase (human) inhibition. Q14191. WRN helicase unwinding, fluorescent forked duplex, kinetic. Potency, µM (highest dose often 114 µM), for inactives: at the top dose activity change, negative = inhibition, hits mostly inhibitors. hit rate 0.46% among 360,000. AID 651768; further: potency means the concentration at half of the fitted maximal effect; on the % scale 0 is the no-effect control and ±100 the full control effect; nearly all actives have a fitted effect of over 55% in size
Target sequence (Q14191 whole entry, looked up): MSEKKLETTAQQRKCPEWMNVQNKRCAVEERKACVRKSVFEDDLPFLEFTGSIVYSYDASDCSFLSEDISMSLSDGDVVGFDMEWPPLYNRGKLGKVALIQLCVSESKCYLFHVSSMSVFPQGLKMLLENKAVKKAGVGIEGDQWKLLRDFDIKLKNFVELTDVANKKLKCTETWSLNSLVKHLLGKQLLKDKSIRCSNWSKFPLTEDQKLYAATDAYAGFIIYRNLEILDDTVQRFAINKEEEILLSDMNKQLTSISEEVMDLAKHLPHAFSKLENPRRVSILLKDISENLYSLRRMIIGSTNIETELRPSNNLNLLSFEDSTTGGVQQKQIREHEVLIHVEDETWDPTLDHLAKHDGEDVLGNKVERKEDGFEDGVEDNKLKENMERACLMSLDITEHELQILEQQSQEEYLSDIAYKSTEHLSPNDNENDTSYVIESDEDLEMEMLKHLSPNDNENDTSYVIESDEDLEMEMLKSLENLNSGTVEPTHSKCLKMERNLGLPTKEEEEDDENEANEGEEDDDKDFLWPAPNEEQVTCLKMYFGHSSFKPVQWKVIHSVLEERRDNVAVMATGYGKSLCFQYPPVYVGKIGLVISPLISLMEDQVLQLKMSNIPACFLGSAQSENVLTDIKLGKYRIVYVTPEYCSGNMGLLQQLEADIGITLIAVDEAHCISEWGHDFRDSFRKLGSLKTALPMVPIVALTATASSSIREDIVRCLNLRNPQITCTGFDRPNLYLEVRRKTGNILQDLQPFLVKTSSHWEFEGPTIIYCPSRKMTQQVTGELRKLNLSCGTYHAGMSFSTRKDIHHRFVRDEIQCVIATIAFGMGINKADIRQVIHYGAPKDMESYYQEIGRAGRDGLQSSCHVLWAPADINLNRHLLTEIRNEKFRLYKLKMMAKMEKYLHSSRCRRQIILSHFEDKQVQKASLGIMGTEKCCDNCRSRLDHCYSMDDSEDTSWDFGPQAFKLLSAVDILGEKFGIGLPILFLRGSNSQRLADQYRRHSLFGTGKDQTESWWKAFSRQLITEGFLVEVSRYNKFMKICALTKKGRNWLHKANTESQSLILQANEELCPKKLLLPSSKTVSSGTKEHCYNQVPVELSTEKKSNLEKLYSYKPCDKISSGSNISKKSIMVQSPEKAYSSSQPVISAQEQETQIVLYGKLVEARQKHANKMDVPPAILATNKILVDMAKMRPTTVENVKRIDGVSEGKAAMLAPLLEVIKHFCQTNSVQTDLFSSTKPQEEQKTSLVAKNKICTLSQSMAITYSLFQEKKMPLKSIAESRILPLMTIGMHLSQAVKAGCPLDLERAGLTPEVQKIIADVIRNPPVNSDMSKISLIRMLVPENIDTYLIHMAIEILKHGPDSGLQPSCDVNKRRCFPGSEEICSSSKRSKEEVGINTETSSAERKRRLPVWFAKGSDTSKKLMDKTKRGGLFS
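Kinetic fluorescence helicase assay: unwinding of a quenched forked DNA duplex (100 nM final) with 2 mM ATP final raises red fluorescence (525/598 nm). Compounds sat 15 min at room temperature with 20 nM WRN beforehand.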
TCR act = activates T cell receptor signaling | 330,000 tested, under 10 active | primary human leukocytes, anti-CD3, IL-2 HTRF, 48 h | Potency, µM (series often up to 9.22 µM), without a hit: top-dose activation of IL-2 secretion, actives largely listed as activators; further: % of control where 0% means no effect
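Primary human leukocytes receive a-CD3 beads and test compound and are incubated 48 hr. Secreted IL-2 is then assayed by HTRF, measuring 665nm acceptor emission after 320nm excitation of the europium donor.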
PI5P4K alpha inh = inhibitors of human PI5P4K alpha. P48426. PI5P4Kalpha enzyme, ADP-Glo luminescence, 60 min; hits give low values. max response, %. hit rate 1.2% among 330,000; active means max response of -50% or lower; inconclusive means between -30% and -50%; inactive means -30% or higher; further: value at the top dose of about 77 µM; on the % scale 0 is the no-effect control and ±100 the full control effect
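ADP-Glo luminescence end-point read after a 60 min room-temperature kinase reaction of PI5P4Kalpha plus substrate, initiated with ATP at 5 microM final. Buffer: 0.038 M HEPES pH 7.4, EGTA, 0.1% CHAPS, 5% DMSO.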
Starred values were filed as active, the others as inactive; ? = inconclusive; . = not tested or not shown; [ ] = dose if it differs, or a comment. Unless noted, the call rests on the fitted dose curve; in most records, active means well fitted curve in the direction sought with a large enough effect; inconclusive means small, poorly fitted or top-dose-only effect, or another doubt; inactive means no such curve, though single readings can be large; an effect the other way counts as inactive or inconclusive.

SMILES	FEN1 inh	VDR inh	PLK1 PBD inh	WRN helicase inh	TCR act	PI5P4K alpha inh
COc1ccc2ncc3c(-c4ccccc4)nn(-c4ccc(C)c(C)c4)c3c2c1	2%	-4%	.	.	.	.
CCOC(=O)c1ccc(NC(=O)CCC(=O)N2Cc3ccccc3Oc3ncccc32)cc1	2%	12%	.	.	.	.
COc1ccc(-c2c3c(=O)n(C)c(=O)n(C)c3c3c(-c4ccccc4)nc4ccccc4n23)cc1	17%	-22%	.	.	.	.
Cc1ccc(S(=O)(=O)Nc2cccc3ncccc23)cc1	-10%	-23%	?	5%	-1%	-5
COCC(C)NC(=O)CCS(=O)(=O)c1nc(-c2ccc(OC)cc2)cc(C(F)(F)F)n1 (centres undefined)	-19%	79µM*	?	7%	3%	0
CC(C)N(C)C(=O)c1ccc(OC2CCN(CCc3ccccc3)CC2)cc1	0%	-4%	1%	6%	-3%	-9
CCc1ccc(CNC(=O)c2cc(=O)[nH]c3ccc(S(=O)(=O)N4CCCCC4)cc23)cc1	-2%	16%	.	.	.	.
CCOC(=O)C1=C(CS(=O)(=O)c2c(C)cc(C)cc2C)NC(=O)NC1c1cccc(OC)c1 (centres undefined)	10%	?	.	.	.	.
Cc1nn(-c2ccc(N3CCCCC3)nn2)c(C)c1CCC(=O)NCc1ccccc1	-3%	3%	.	.	.	.
CN(C)C(=O)CSc1nc2cc(S(=O)(=O)N3CCOCC3)ccc2o1	5%	?	21µM*	-24%	2%	-11
COc1ccc(/C=N/n2cnn(Cc3ccccc3Cl)c2=S)cc1OC	0%	-8%	24µM*	-10%	0%	4
CCN(CC)/[N+]([O-])=N/OCOC(=O)C(C)c1ccc(CC(C)C)cc1 (centres undefined)	-21%	.	.	.	.	.
S=c1[nH]c2ccc(Cc3ccc4[nH]c(=S)[nH]c4c3)cc2[nH]1	0%	-13%	21µM*	9%	8%	-25
CN(CC(=O)Nc1ccc(N2CCOCC2)cc1)CC(=O)Nc1ccc(N2CCOCC2)cc1	-16%	-4%	-14%	-3%	5%	-4
CC1=C(C(=O)NC2CCCC(C)C2C)C2(CCCCC2)OC1=O (centres undefined)	6%	-8%	24µM*	1%	-2%	-2
COc1ccc2cc(S(=O)(=O)N3CCCC(C)C3)ccc2c1 (centres undefined)	4%	89µM*	27µM*	1%	-4%	3
CCCCCCCCC1=NCCc2c1[nH]c1ccccc21	1%	?	24µM*	-7%	-4%	?
NC1=NC(=O)/C(=C\c2ccc(O)c([N+](=O)[O-])c2)S1	-1%	10%	-5%	-28%	5%	-79*
Cc1ccc(Nc2cc(C)c(O)c(C)c2)cc1	0%	25µM*	27µM*	-25%	-4%	-4
CCn1c(=O)c2ccccc2n2c(SCC(=O)NCc3cccs3)nnc12	6%	-20%	4%	-2%	.	.
C=Cc1ccc(Cn2c(C(=O)O)c(CNCc3ccccc3)c3ccc(C)cc32)cc1	-3%	6%	.	.	.	.
Cc1cc(-c2ccc(C)c(S(=O)(=O)NCc3cccs3)c2)on1	14%	4%	.	.	.	.
CN(C)S(=O)(=O)c1cccc(NC(=O)COC(=O)/C=C/c2ccco2)c1	-6%	?	30µM*	-22%[57.1 µM]	-4%[46.1 µM]	?
CN(C)c1nc(NCc2ccccc2)nc(N/N=C/c2cccc(Br)c2)n1	-18%	?	12µM*	4%[57.1 µM]	-1%	-28
CC(=O)Nc1ccc(C)cc1	-2%	-19%	-8%	2%	1%	-3
SMILES	FEN1 inh	VDR inh	PLK1 PBD inh	WRN helicase inh	TCR act	PI5P4K alpha inh
N#CCCN(C(=S)NC(=O)c1ccco1)c1ccccc1F	-4%	-10%	30µM*	-10%	7%	3
Cc1cc(C)n2nc(-c3cccc(Br)c3)cc2n1	15%	10%	-7%	9%	2%	17
COc1ccccc1CNC(=O)C(=O)NCC(c1cccnc1)N1CCN(c2ccccc2)CC1 (centres undefined)	1%	-5%	.	.	.	.
COC(=O)c1ccccc1NC(=S)NC(=O)c1ccc2c(c1)OCO2	9%	?	?	-14%	-8%	0
O=C1C(=O)N(CCCn2ccnc2)C(c2cccc(Br)c2)/C1=C(\O)c1ccc2c(c1)OCCO2 (centres undefined)	-5%	-23%	30µM*	-12%	-7%	0
Cc1cc(NS(=O)(=O)c2ccc(NC(=O)Cc3cccs3)cc2)no1	-1%	-2%	0%	-6%	-10%	.
O=C(C[n+]1ccccc1)c1ccc(I)cc1	12%	.	.	.	.	.
N#Cc1ccc(CC(=O)c2ccccc2)[nH]c1=O	3%	?	-9%	56µM*	3%	-17
Cc1ccc2c(c1)S/C(=C/c1ccc[n+](C)c1)N2CCO	?	0%	6%	3%	-3%	-6
CCC(C)Sc1oc(-c2ccco2)nc1S(=O)(=O)c1ccc(Cl)cc1 (centres undefined)	3%	-6%	.	.	.	.
O=S(=O)(Nc1cccc2cccnc12)C1CC1	0%	-24%	.	.	.	.
O=C(Nc1ccc(F)cc1F)N1CCCC(c2nc(-c3ccc(F)cc3)no2)C1 (centres undefined)	-18%	-27%	12µM*	-6%	5%	1
C1=Cc2ccccc2/C1=C\c1cccc(/C=C2\C=Cc3ccccc32)c1	35µM*	.	.	.	.	.
Cc1ccc(-c2nn(Cc3ccccc3)cc2/C=C/C(=O)O)cc1	-1%	-4%	-9%	6%	-2%	-10
CCC(C)CCCCCCCCCCC(=O)O (centres undefined)	?	?	21µM*	-7%	9%	62
O/N=C/c1cc(Br)ccc1OCc1ccccc1F	?	-22%	-18%	-5%	-1%	-2
Cc1ccc2c(c1)CCCN2C(=O)Nc1ccc2c(c1)OCO2	1%	?	27µM*	5%	-2%	-2
COc1cccc(C(=O)Nc2cccc(OCc3cc(=O)n4cc(C)ccc4n3)c2)c1	-9%	-4%	.	.	.	.
